Source: ChEMBL document CHEMBL1201862, “PubChem BioAssay data set” (2004)
The campaign covered roughly 400,000 compounds. About 2,100 (0.53%) were called active. About 14% were inconclusive and are not listed. How the calls were made is not given here. The list comes from a sample in which actives are over-represented; it also holds similar structures and randomly drawn compounds.

Target: Ataxin-2 (Homo sapiens) (UniProt Q99700)
Assay: qHTS for Inhibitors of ATXN expression.
Type: functional

Ataxin-2 (Homo sapiens), sequence (Q99700 whole entry): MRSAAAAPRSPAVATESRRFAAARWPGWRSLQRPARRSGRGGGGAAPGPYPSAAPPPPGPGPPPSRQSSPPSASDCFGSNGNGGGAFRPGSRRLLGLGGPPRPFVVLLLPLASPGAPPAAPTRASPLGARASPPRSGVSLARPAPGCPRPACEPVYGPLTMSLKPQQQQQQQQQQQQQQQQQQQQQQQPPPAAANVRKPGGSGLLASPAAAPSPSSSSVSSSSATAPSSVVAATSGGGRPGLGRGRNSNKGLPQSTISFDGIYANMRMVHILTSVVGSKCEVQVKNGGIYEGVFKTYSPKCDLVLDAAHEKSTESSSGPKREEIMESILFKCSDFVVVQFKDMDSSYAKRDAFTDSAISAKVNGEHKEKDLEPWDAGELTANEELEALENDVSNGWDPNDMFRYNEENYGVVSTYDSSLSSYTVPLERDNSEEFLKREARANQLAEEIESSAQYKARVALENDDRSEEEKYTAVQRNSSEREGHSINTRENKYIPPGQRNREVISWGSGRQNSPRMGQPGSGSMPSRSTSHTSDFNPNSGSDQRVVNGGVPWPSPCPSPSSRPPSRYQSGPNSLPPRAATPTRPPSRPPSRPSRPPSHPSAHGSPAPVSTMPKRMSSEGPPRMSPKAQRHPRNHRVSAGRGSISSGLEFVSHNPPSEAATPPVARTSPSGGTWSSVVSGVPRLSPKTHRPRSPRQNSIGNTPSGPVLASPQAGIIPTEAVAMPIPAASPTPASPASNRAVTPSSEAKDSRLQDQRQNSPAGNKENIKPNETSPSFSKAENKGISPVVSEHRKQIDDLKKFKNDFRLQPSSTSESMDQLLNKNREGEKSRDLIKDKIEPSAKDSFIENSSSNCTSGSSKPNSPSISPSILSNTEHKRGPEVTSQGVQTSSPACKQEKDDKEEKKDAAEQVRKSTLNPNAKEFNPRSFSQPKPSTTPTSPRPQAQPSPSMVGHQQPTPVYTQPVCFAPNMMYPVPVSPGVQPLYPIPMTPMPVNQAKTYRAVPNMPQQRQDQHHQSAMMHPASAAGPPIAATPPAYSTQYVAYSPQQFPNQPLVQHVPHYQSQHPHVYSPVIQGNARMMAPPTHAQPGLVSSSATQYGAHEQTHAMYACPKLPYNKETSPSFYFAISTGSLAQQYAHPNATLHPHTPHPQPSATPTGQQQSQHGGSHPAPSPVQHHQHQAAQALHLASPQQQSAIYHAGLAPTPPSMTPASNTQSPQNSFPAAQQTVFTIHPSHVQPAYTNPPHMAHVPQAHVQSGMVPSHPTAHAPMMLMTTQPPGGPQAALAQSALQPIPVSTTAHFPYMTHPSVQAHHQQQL

| Compound | Potency |
| --- | --- |
| CC(C)c1ccc(O)c(C(=O)c2cnn(-c3ccccc3)c2)c1 | inactive |
| CC1CCN(Cc2c(O)ccc3c2O/C(=C\c2ccco2)C3=O)CC1 | inactive |
| O=[N+]([O-])c1ccc(C2=NN(c3ccccc3)C(c3ccco3)C2)cc1 (centres undefined) | inactive |
| COc1ccccc1N1N=C(c2cccs2)CC1c1ccccc1 (centres undefined) | inactive |
| N=c1c(S(=O)(=O)c2ccc(Br)cc2)cc2c(=O)n3ccccc3nc2n1Cc1ccco1 | inactive |
| CCCCc1ccc(/C(C)=N/Nc2cc(N3CCOCC3)nc(C)n2)cc1 | inactive |
| CCOC(=O)N1CCN(S(=O)(=O)N2CCCC(C(=O)NCCc3ccc(Cl)cc3)C2)CC1 (centres undefined) | inactive |
| COc1ccccc1CNC(=O)C(C)Sc1ccc(C)cc1 (centres undefined) | inactive |
| C=Cc1ccc(Cn2c(C(=O)O)c(CNCCc3ccco3)c3ccc(C)cc32)cc1 | 22.4 µM (active) |
| Cc1cc(NC(=O)CCC(=O)N(CC(=O)NC2CCCC2)Cc2ccccc2Cl)no1 | inactive |
| Cc1cc(C)c2cc(CN(Cc3nnnn3C3CCCCC3)CC3CCCO3)c(O)nc2c1 (centres undefined) | 22.4 µM (active) |
| CN1CCCN(C(=O)/C=C/c2ccc(Cl)cc2Cl)CC1 | inactive |
| CCOC(=O)c1c(-c2ccc(C)cc2)csc1NC(=O)/C(C#N)=C/c1ccc(O)c(OC)c1 | inactive |
| CCCn1c(=N)c(S(=O)(=O)c2ccccc2)cc2c(=O)n3ccccc3nc21 | inactive |
| COc1ccc(C(=O)OCCOc2ccccc2C(C)=O)c(O)c1 | inactive |
| Cc1ccc(Sc2nc(C)c([N+](=O)[O-])c(C)c2C#N)cc1 | inactive |
| CCOc1ccc(CCN2C(=O)C(=O)N([C@@H](CC(C)C)CN3CCC[C@@H]3CN3C(=O)C(=O)NC[C@@H]3Cc3ccccc3)C[C@@H]2CC(C)C)cc1 | 39.8 µM (active) |
| O=S(=O)(CCc1ccncc1)Cc1ccc2c3c(cccc13)CC2 | inactive |
| CCNC(=O)N1CCN(S(=O)(=O)c2ccc3c(c2)OCCCO3)CC1 | inactive |
| CC1=NN2C(=N)/C(=C\c3cc(C)n(-c4ccc(C)cc4)c3C)C(=O)N=C2S1 | inactive |
| Cc1ccc(-c2nc3cnccn3c2Nc2c(C)cccc2C)o1 | inactive |
| CC1(C)CC(=O)C2=C(C1)c1c(ccc3ccccc13)NC2c1ccc(C(=O)O)cc1 (centres undefined) | inactive |

| Compound | Potency |
| --- | --- |
| COc1cccc(/C=N/n2nnnc2N)c1 | inactive |
| Brc1cccc(CSc2nnc(-c3ccncc3)o2)c1 | inactive |
| NC(=O)CC(NC(=O)c1ccc(Br)cc1)c1ccc(N2CCCCCCC2)c([N+](=O)[O-])c1 (centres undefined) | 31.6 µM (active) |
| Cc1ccc(Nc2nc(-c3ccccc3)c(CC(=O)O)s2)cc1 | inactive |
| Nc1nc(N)c2cc(Sc3ccc(Cl)cc3)ccc2n1 | 35.5 µM (active) |
| CN(C)c1ccc(-c2[nH]nc(O)c2NC(=O)c2ccccn2)cc1 | 25.1 µM (active) |
| O=C(c1ccco1)[C@@H]1[C@@H]2C(=O)N(c3ccc(F)cc3)C(=O)[C@@H]2[C@H]2C=Cc3ccccc3N21 | inactive |
| CCCCN1C(C(=O)Nc2cc(C)on2)=C(O)c2ccccc2S1(=O)=O | inactive |
| COCCN(Cc1ccccc1)C(=O)c1ccc(C(=O)c2ccccc2)cc1 | inactive |
| COc1ccc(Cl)cc1NC(=O)CN(c1cc(C)cc(C)c1)S(=O)(=O)c1c(C)n[nH]c1C | 35.5 µM (active) |
| O=C(NCC1CCN(C(=O)c2ccc([N+](=O)[O-])cc2)CC1)c1ccc([N+](=O)[O-])cc1 | inactive |
| O=C1CC(c2cccc(Br)c2)C2=C(COC2=O)N1 (centres undefined) | inactive |
| COc1cccc(-n2c(C)cc(/C=C3/C(=N)N4C(=NC3=O)SN=C4S(C)(=O)=O)c2C)c1 | inactive |
| Cc1cc(C)cc(OCC(=O)NC2CCCc3ccccc32)c1 (centres undefined) | inactive |
| ClCc1nnc(-c2cc3c(s2)CCCC3)o1 | 39.8 µM (active) |
| Cc1ccc(C(=O)N/N=C/c2ccc(-c3ccc(Br)cc3[N+](=O)[O-])o2)o1 | inactive |
| Brc1ccc(C2CC(c3ccccc3)=Nc3ccccc3N2)cc1 (centres undefined) | inactive |
| COc1ccc(-c2nc3cnccn3c2NCc2ccccc2)cc1SC1CCCCC1 | inactive |
| Cc1cc(N2CCOCC2)ccc1/C=C1/SC(=O)NC1=O | inactive |
| O=C(NCCOc1ccccc1Cl)c1cccc2c1C(=O)c1ccc(Cl)cc1S2(=O)=O | 35.5 µM (active) |
| O=C(CSc1ccc(F)cc1)Nc1ccccc1Br | inactive |
| O=C(CSc1nnc(NC(=O)c2ccco2)s1)NCc1ccc2c(c1)OCO2 | inactive |

| Compound | Potency |
| --- | --- |
| CCOc1cc(/C=N/NC(=O)Nc2ccccc2)ccc1O | inactive |
| c1cncc(Nc2c3ccccc3nc3ccccc23)c1 | inactive |
| CC(=O)c1sc(N/N=C/c2ccc(C(C)C)cc2)nc1C | inactive |
| Cc1nn2c(-c3ccc(F)cc3)ccnc2c1Cl | inactive |
| CC(C)CCNC(=O)c1cc2c(=O)n3ccccc3nc2s1 | inactive |
| Cn1cc(/C=N/NC(=O)c2cc3cc(Br)ccc3o2)c2ccccc21 | inactive |
| O=C1[C@H](Oc2ccccc2)[C@@H](c2ccccc2)N1c1ccncc1 | 28.2 µM (active) |
| CCOC(=O)c1c(NC(=O)c2ccco2)n(C2CCCCC2)c2nc3ccccc3nc12 | inactive |
| O=C(CCC(=O)N1CCOc2ccc(Cl)cc21)NCCCN1CCC(Cc2ccccc2)CC1 | 26.7 µM (active) |
| CN(C)S(=O)(=O)c1ccc2oc(SCC(=O)c3c(N)n(C4CC4)c(=O)[nH]c3=O)nc2c1 | inactive |
| Nc1cccn2c(-c3ccc(Cl)cc3)cnc12 | inactive |
| O=C(NCc1ccco1)c1cccc2c1C(=O)c1ccc(N3CCC(Cc4ccccc4)CC3)cc1S2(=O)=O | inactive |
| O=C(C1CCCCC1)N1C[C@@H](n2cc(-c3ccc(F)cc3)nn2)[C@H](O)C[C@@H]1c1ccc(Cl)cc1 | 22.4 µM (active) |
| CN(C)c1ccc(N=Nc2ccccc2C(=O)OCC(=O)NC2CCCC2)cc1 | 28.2 µM (active) |
| Cc1cccc(-n2cc(CNCCc3nc(C)cc(C)n3)c(-c3cccc(F)c3)n2)c1 | 31.6 µM (active) |
| Cc1ccc(Nc2cc(C)c(O)c(C)c2)cc1 | inactive |
| CCOC(CN=c1nc(N(C)C)ss1)OCC | 29.9 µM (active) |
| Cc1ccc(Nc2nc(-c3ccncc3)cs2)cc1 | inactive |
| Oc1nc2cc3ccccc3cc2nc1C(F)(F)F | inactive |
| CCCc1nnc(SCC(=O)Nc2ccccc2F)o1 | inactive |
